A short description of assay [1]: resazurin metabolic signal in HepG2 cells – cell-based, resazurin fluorescence, 24 h, PK04 Diversity Set, profiling panel (AID 1172). Note: test concentration not given here. The note with it: HepG2 viability, higher = more signal.
Assay [2] is described as follows: budding yeast growth changes without added modifier – OD600, strain BY4716, 24 h, basal condition, primary screen (AID 1173). The note with it: S. cerevisiae BY4716 growth, OD600, 24 h; higher = more signal, called active from +8 up or from −8 down.
The nature of assay [3]: viability profiling in MM1S myeloma cells – cell-based, resazurin fluorescence, basal, 24 h, PK04 Diversity Set, profiling panel (AID 1174).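 Note: MM1S multiple myeloma cell line; test concentration not given here.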 The note with it: higher = more signal, called active from +8 up or from −8 down. (Alamar Blue is a resazurin reagent that responds to reducing activity.)
Assay [4] addresses Dihydroorotate dehydrogenase (quinone), mitochondrial (Plasmodium falciparum (isolate 3D7)) (UniProt Q08210). The assay is described as follows: inhibition of P. falciparum DHODH – biochemical, C-terminal His tag, absorbance 600 nm, primary screen (AID 1175).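 Note: recombinant parasite enzyme with a five histidine tag at its C terminus; test concentration not given here.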 The note with it: PfDHODH enzyme, DCIP absorbance 600 nm; higher = more signal, called active from +8 up or from −8 down.

The nature of assay [5]: inhibition of PAO1 biofilm formation – strain PAO1, LB-PBS medium, absorbance 600 nm, primary screen (AID 1176). Note: test concentration not given here. The note with it: P. aeruginosa PAO1 growth/biofilm, A600, 12 h; higher = more signal.
Assay [6] in a line: growth modulation of vineyard yeast isolate – strain RM11-1a, OD600, basal, 24 h, primary screen (AID 1177).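 Note: cultures grown under basal conditions with no added stressor; test concentration not given here.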 Particulars: S. cerevisiae RM11-1a growth, OD600, 24 h; higher = more signal, called active from +8 up or from −8 down.
A short description of assay [7]: growth of efflux-deficient E. coli DRC39 – strain DRC39, OD650, 24 h, E. coli filamentation inducers, primary screen (AID 1178).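 Note: growth measured as culture turbidity by optical density at 650 nm; test concentration not given here.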 The note with it: E. coli DRC39 acrAB, higher = more signal, called active from +8 up or from −8 down.
Assay [8] in a line: growth of efflux-deficient E. coli DRC39 – strain DRC39, OD650, 48 h, E. coli filamentation inducers, primary screen (AID 1179).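 Note: screen aims at cell division blockers that make cells filament.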 Particulars: E. coli DRC39 delta-acrAB growth, higher = more signal, called active from +8 up or from −8 down.
Assay [9] is described as follows: viability profiling in RPMI8226 myeloma cells – cell-based, resazurin fluorescence, basal, 24 h, PK04 Diversity Set, profiling panel (AID 1180).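 Note: RPMI8826 multiple myeloma cell line at 5000 cells per well; test concentration not given here.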 The note with it: higher = more signal.
Assay [10] concerns the target E3 ubiquitin-protein ligase XIAP (Homo sapiens) (UniProt P98170). The assay can be described thus: small molecules binding XIAP protein – biophysical, small-molecule microarray, fluorescence 635 nm, primary screen (AID 1181).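 Note: score merges 667 nm emission and signal to noise over triplicate slides.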 Particulars: higher = more signal.

The source made the active and inactive calls. Unless noted, the rule behind the calls is not given here.

Sequence of Dihydroorotate dehydrogenase (quinone), mitochondrial (Plasmodium falciparum (isolate 3D7)) (Q08210 whole entry, looked up): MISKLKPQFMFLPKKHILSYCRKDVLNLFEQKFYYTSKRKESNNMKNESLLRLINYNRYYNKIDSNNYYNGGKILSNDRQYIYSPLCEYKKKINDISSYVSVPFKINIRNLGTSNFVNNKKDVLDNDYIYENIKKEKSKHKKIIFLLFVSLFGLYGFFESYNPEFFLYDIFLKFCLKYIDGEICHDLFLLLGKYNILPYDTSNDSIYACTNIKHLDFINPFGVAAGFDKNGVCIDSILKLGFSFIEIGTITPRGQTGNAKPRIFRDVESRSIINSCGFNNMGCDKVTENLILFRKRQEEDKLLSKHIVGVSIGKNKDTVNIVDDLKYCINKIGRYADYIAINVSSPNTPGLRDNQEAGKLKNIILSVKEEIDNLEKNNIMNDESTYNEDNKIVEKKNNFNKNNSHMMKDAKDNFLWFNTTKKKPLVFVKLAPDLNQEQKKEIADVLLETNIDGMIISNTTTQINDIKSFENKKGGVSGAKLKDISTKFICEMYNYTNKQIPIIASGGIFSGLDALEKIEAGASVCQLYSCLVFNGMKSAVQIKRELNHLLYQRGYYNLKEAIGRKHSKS
Sequence of E3 ubiquitin-protein ligase XIAP (Homo sapiens) (P98170 whole entry, looked up): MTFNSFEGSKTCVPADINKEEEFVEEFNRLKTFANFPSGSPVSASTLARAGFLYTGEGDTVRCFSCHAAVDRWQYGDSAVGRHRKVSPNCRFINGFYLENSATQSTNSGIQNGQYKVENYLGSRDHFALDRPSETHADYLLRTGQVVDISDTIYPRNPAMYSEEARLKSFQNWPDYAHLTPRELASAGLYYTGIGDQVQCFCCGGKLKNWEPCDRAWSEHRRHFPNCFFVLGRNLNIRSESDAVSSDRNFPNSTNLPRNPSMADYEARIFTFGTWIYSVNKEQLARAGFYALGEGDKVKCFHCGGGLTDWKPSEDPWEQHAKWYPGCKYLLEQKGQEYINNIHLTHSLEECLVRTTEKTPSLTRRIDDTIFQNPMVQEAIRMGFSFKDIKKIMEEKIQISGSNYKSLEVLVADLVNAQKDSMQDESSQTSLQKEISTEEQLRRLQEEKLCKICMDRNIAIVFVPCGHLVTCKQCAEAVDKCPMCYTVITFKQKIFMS

In the case of `CC(=O)OC[C@H]1O[C@H](CCON=C(C)C)C=C[C@@H]1OC(C)=O`, the z-score in [1] is -0.97; in assay [2] it was 0.421 (inactive); in [3] it was -0.54 (inactive); in assay [5], 0.265 (inactive); in assay [6], 0.404 (inactive); in assay [7], 0.795 (inactive). Moreover, the results for the z-score in assay [8] and in assay [9] were -0.844 (inactive) and -0.0326, respectively. In addition, the figures for the composite z-score in assay [4] and in [10] were -0.0136 (inactive) and -0.102, respectively.

In the case of `CON=C(C)CCN1CCc2nc(-c3ccccc3)c(-c3ccccc3)cc2C1`, the z-score in assay [1] is 1.86; in assay [2], -6.56 (inactive); in [3], -0.217 (inactive); in [5], 0.958 (inactive); in [6], 0.886 (inactive); in assay [7], 0.83 (inactive). Further, the z-score in assay [8] was -2.48 (inactive); in [9], 1.14. For the same compound, the composite z-score in [4] was -0.467 (inactive); in [10], -0.0115.

For the compound `O=C1C=C[C@@H](O)[C@@H]2[C@@H]3C(=O)N(Cc4ccc5c(c4)OCO5)C(=O)[C@@H]3CC[C@@H]12`, the z-score in [1] was -0.557; in assay [2], 0.516 (inactive); in assay [3], 0.966 (inactive); in assay [5], 0.0122 (inactive); in assay [6] it was -0.129 (inactive); in assay [7], 0.207 (inactive). Besides, the z-score is -0.173 (inactive) in assay [8] and 0.422 in assay [9]. Further, the composite z-score in assay [4] was 0.0627 (inactive); in assay [10], -0.0233.

Turning to `CC(C)(C)N1C(=O)[C@H]2[C@H]3[C@H](O)[C@H](O)CC(=NNC(=O)OCc4ccccc4)[C@@H]3CC[C@H]2C1=O`, the z-score in [1] was -0.169; in assay [2] it was 0.216 (inactive); in assay [3], -0.484 (inactive); in assay [5] it was -0.413 (inactive); in assay [6] it was -0.168 (inactive); in assay [7], 0.223 (inactive). The figures for the z-score in [8] and in [9] were 0.342 (inactive) and -0.376, respectively. Besides, the composite z-score in [4] is -0.111 (inactive); in [10], -0.102.

Turning to `CC(CCN1CCc2nc(-c3ccccc3)c(-c3ccccc3)cc2C1)=NO[C@H](C)c1cn([C@H](CO)Cc2ccccc2)nn1`, the z-score in [1] was -0.391; in [2] it was -1.74 (inactive); in assay [3], 0.474 (inactive); in assay [5], 0.593 (inactive); in assay [6], -0.222 (inactive); in assay [7], -0.424 (inactive). The z-score was -1.95 (inactive) in [8] and 0.2 in assay [9]. The values for the composite z-score in [4] and in assay [10] were -1.38 (inactive) and -0.156, respectively.

Consider `CCOC(=O)CCN1C(=O)[C@H]2[C@H]3[C@H](O)[C@H](O)CC(=NO[C@@H]4O[C@H](CO)[C@@H](O)[C@H](O)[C@H]4O)[C@@H]3CC[C@H]2C1=O`, for which the z-score in assay [1] is -0.901; in assay [2], -1.4 (inactive); in assay [3] it was -0.481 (inactive); in [5] it was 0.48 (inactive); in assay [6], -0.445 (inactive); in [7], 0.225 (inactive). Moreover, the z-score in assay [8] is 0.79 (inactive); in [9] it was -0.634. Besides, the composite z-score in assay [4] is -0.451 (inactive); in assay [10], -0.0125.

`CO[C@H]1COC(=O)CCC[C@H](C)[C@@H](OC)COC(=O)CC=C[C@@H]1C`: the z-score in [1] was 0.367; in [2], -0.721 (inactive); in assay [3], -1.18 (inactive); in assay [5] it was -0.339 (inactive); in assay [6], -1.02 (inactive); in assay [7], 0.42 (inactive). In addition, the values for the z-score in assay [8] and in assay [9] were 0.0526 (inactive) and 1.07, respectively. For the same compound, the composite z-score is -1.58 (inactive) in assay [4] and 0.0029 in assay [10].

`CC(C)=CCCC(C)=CCON=C1C[C@@H](O)[C@@H](O)[C@@H]2[C@@H]3C(=O)N(Cc4ccc5c(c4)OCO5)C(=O)[C@@H]3CC[C@@H]12`: the z-score in assay [1] was 0.542; in [2], -0.872 (inactive); in assay [3], 0.411 (inactive); in assay [5], -0.437 (inactive); in assay [6], 0.268 (inactive); in assay [7], 0.499 (inactive). Moreover, the z-score in [8] is -0.588 (inactive); in assay [9] it was 0.354. Further, the composite z-score in [4] is -0.396 (inactive); in [10], -0.17.

Regarding `COC(=O)[C@H](C)NC(=O)CCC1CC(OC(=O)NCc2cccc3ccccc23)CC2(CCCC(COC(=O)NCCOc3ccccc3)O2)O1` (stereo not given in full), the z-score in [1] was 0.311; in assay [2] it was -0.689 (inactive); in assay [3] it was 0.875 (inactive); in [5], -0.458 (inactive); in [6], 0.149 (inactive); in assay [7] it was 0.008 (inactive). The z-score was -0.693 (inactive) in [8] and 0.564 in assay [9]. Further, the figures for the composite z-score in [4] and in assay [10] were -0.989 (inactive) and -0.275, respectively.

Consider `C=CC[C@@H]1C=CC(ON=C(C)C)[C@@H](CO)O1` (stereo not given in full), for which the z-score was -0.689 in assay [1]; 0.381 (inactive) in assay [2]; -0.389 (inactive) in assay [3]; -0.254 (inactive) in assay [5]; 1.1 (inactive) in assay [6]; 0.832 (inactive) in assay [7]. For the same compound, the z-score in assay [8] is -1.16 (inactive); in assay [9], 0.283. The composite z-score in [4] is 0.532 (inactive); in [10], -0.267.

For the compound `CCO[C@H](c1cc(OC)cc([N+](=O)[O-])c1OC)[C@H](C)[C@@H](OC)[C@H](C)C=CCC(=O)OC`, the z-score was -0.467 in assay [1]; -0.435 (inactive) in assay [2]; 0.149 (inactive) in assay [3]; -0.303 (inactive) in assay [5]; -0.147 (inactive) in assay [6]; -0.508 (inactive) in [7]. The z-score in assay [8] was -0.17 (inactive); in assay [9] it was 0.0951. The composite z-score in assay [4] was 0.189 (inactive); in assay [10], 0.1.

On to `COc1ccc(OC[C@@H]2CC3[C@@H](c4ccc(Br)cc4)[C@H](C)CC[C@H]3C(=O)O2)cc1` (stereo not given in full), for which the z-score in assay [1] is 0.527; in assay [2], -0.845 (inactive); in assay [3], 0.364 (inactive); in assay [5] it was -0.315 (inactive); in assay [6], 0.0086 (inactive); in [7], -0.941 (inactive). The values for the z-score in assay [8] and in assay [9] were -1.58 (inactive) and 1.04, respectively. The composite z-score in assay [4] is 0.301 (inactive); in assay [10] it was 0.326.

In the case of `CO[C@@H]1C=CCC(=O)N[C@@H](C)C(=O)OC[C@@H](OC)[C@H](C)C=CCC(=O)OC[C@H]1C`, the z-score was -0.103 in assay [1]; -0.615 (inactive) in assay [2]; 0.697 (inactive) in assay [3]; -0.507 (inactive) in [5]; -0.718 (inactive) in assay [6]; 0.267 (inactive) in assay [7]. Further, the z-score in assay [8] was -0.42 (inactive); in [9], 0.103. The composite z-score in assay [4] was -0.765 (inactive); in assay [10] it was -0.169.

For the origin of these results see PubChem BioAssay.
